High-throughput results deposited in PubChem by National Center for Advancing Translational Sciences (NCATS).
An excerpt weighted towards active compounds, which were near 12% of everything screened.
LASV entry inh – qHTS for Inhibitors of binding or entry into cells for Lassa Virus; Lassa virus pseudotype entry inhibition, cell reporter; 1.2% of 300,000 active; Potency, µM (series often up to 37.9 µM), hits mostly inhibitors; calls by dose curve; tested in HEK293 cells; note: nearly all actives have a fitted effect of over 50% in size
Shiga inhibitor – A qHTS for Small Molecule Inhibitors of Shiga Toxin; Vero cells, Shiga toxin protein synthesis inhibition reporter; inhibition, % at 38.7 µM; 9.2% of 290,000 active; in the data active = inhibition mostly above about 28%, no sharp cut-off; inactive = mostly below about 43%
Marburg entry inh – qHTS for inhibitors of binding or entry into cells for Marburg Virus; 1.8% of 300,000 active; Marburg virus pseudotyped entry inhibition, cell reporter; Potency, µM (titrated, usually from 37.8 µM), hits mostly inhibitors; AID 540276, 2011; calls by dose curve; tested in HEK293 cells
Cycloheximide cs – Cycloheximide Counterscreen for Small Molecule Inhibitors of Shiga Toxin. 12% of 300,000 active. cell reporter, cycloheximide protein synthesis inhibition counterscreen. max response, %; in the data active = max response mostly above about 13%, no sharp cut-off; inactive = mostly below about 14%; note: read at 38.3 µM for the half of the compounds with a filed dose
Numbers stand for hits; . = inactive; ? = inconclusive; / = not tested or not shown; + = active, no number.

SMILES | LASV entry inh | Shiga inhibitor | Marburg entry inh | Cycloheximide cs
CCCCOC(=O)Nc1nnc(CC)s1 | ? | 56.0 | ? | 43.4
Cc1cc(Cl)ccc1OCC(=O)Nc1ccncc1 | / | / | / | 27.0
COc1ccc(N2CCN(c3cc(C)c4ccccc4n3)CC2)cc1 | ? | . | . | .
Cc1cccc(OCC(=O)N2CCN(C(=O)Cc3ccccc3)CC2)c1 | . | . | ? | .
OCCCCNCc1ccc(OCc2ccccc2Cl)cc1 | . | . | ? | 25
COc1ccc(/C=N/NC(=S)Nc2cccc(C(=O)O)c2)cc1OC | ? | . | ? | 16
CCOc1cccc(-c2nn(-c3ccccc3)cc2/C=C(/C#N)C(=O)NCCCn2ccnc2)c1 | ? | . | ? | .
O=C(CNS(=O)(=O)c1cccc(Cl)c1)Nc1ccc(-c2nc3ccccc3s2)cc1 | . | 43 | ? | 34
O=C(c1ccc([N+](=O)[O-])cc1)N(Cc1ccco1)c1ccccn1 | . | / | . | /
Cc1cc(C(=O)Nc2ccc3[nH]ccc3c2)no1 | ? | 74 | . | 46
Cc1cc(Cl)ccc1OCC(=O)NCc1ccncc1 | . | . | . | .
COCCN1CN=C(Nc2nc3ccccc3s2)NC1 | . | 31 | . | 21
CC(C)c1ccc(C(=O)Nc2cc(-c3ccccc3F)nn2-c2ccccc2)cc1 | . | / | / | /
COCc1cccc(C(=O)NC(c2ccccc2)c2ccccc2)c1 | . | . | . | .
C=CCO[C@@H]1C=C[C@@H](c2ccccc2)O[C@@H]1COC | / | / | . | /
COc1ccc(C(=O)CSc2nccn2C)cc1 | ? | 67 | . | 29
Cc1occc1C(=O)N/N=C/c1ccc(OCc2ccccc2)cc1 | / | 63 | / | 45
Cc1sc2ncnc(N3CCC(C(=O)N(C)CC(=O)Nc4ccccc4Br)CC3)c2c1C | . | . | ? | .
O=C(c1ccco1)N1CCN(C(=S)Nc2cccc([N+](=O)[O-])c2)CC1 | ? | . | ? | .
Cc1cc(C)nc(N(C#N)CC(=O)N(c2ccccc2)C(C)C)n1 | . | . | . | .
Cc1cccc(NCc2ccccc2)c1 | / | . | / | .
O=C(Cc1ccccc1F)Nc1nc(-c2cccs2)cs1 | ? | 50 | ? | 37
CC(NC(=O)C1CCN(S(=O)(=O)N2CCC3(CC2)OCCO3)CC1)c1ccccc1 (centres undefined) | . | . | . | .
CCS(=O)(=O)N1CCc2cc(C(=O)Nc3cc(OC)c(Cl)cc3OC)ccc21 | . | / | . | /
Cc1cc(/C=C\c2ccccc2)nc2ccccc12 | / | 119.5 | / | 30.3
SMILES | LASV entry inh | Shiga inhibitor | Marburg entry inh | Cycloheximide cs
C=C(CCC12O[C@H](C(=O)O)[C@@](O)(C(=O)O)[C@](C(=O)O)(O1)[C@H](OC(=O)/C=C/[C@@H](C)C[C@@H](C)CC)[C@H]2O)[C@@H](OC(C)=O)[C@H](C)Cc1ccccc1 | / | . | / | .
Cc1ccc(NC(=O)c2cccc(OC(F)F)c2)c(OC(F)F)c1 | . | . | . | .
Cc1cc(N/N=C/c2ccc3c(c2)OCO3)nc2ccccc12 | / | 79 | / | 47
COc1cc(OC)c2c(=O)cc(-c3ccccc3)oc2c1 | / | 109 | / | 38
O=C(COC(=O)Cc1ccsc1)Nc1ccc(Cl)c(S(=O)(=O)N2CCOCC2)c1 | . | . | . | .
Cn1ccnc1SCC(=O)c1ccc(OC(F)F)cc1 | . | 78 | ? | 33
O=c1oc2ccccc2cc1NCc1ccccc1O | . | 123 | ? | 55
NC(=O)NCCc1ccccc1 | / | . | / | .
c1ccc(Cn2nnnc2C(c2cccnc2)N2CCN(c3ccccc3)CC2)cc1 (centres undefined) | ? | . | . | .
Nc1ccc(-n2cc(-c3ccccc3)[nH]c2=S)cc1 | / | 61 | / | 33
COc1cc(C(=O)NCc2nnc(SCC(=O)N3CCCc4ccccc43)o2)cc(OC)c1OC | . | . | . | .
O=C(CNC(=O)c1ccccc1F)NCCc1ccc(Cl)cc1 | . | . | ? | .
CNc1cccc2c1C(=O)c1ccccc1C2=O | ? | . | . | 15.6
C/C(CC(=O)Nc1cccc(C(F)(F)F)c1)=N\NC(=O)c1cnccn1 | / | 53 | . | 26
COc1cc(NC(=O)C2C3CCC(O3)C2C(=O)O)cc(OC)c1 (centres undefined) | . | . | ? | .
CCOC(=O)c1[nH]c2ccccc2c1NC(=O)Nc1ccc(OC)cc1 | . | . | . | 9.9
Cc1sc(N/N=C/c2cccs2)nc1-c1ccccc1 | ? | 84 | 7.9µM | 43
O=C(C=Cc1ccccc1O)c1ccccc1O | . | / | ? | /
Cc1cc(NCCCn2ccnc2)n2nc(C)c(-c3ccc(Cl)cc3)c2n1 | . | . | ? | 26
Cc1ccc(-c2cnc3ccccc3n2)cc1C | / | 63 | / | 28
Cc1cccc(C2=N[C@@H](CC(C)C)CO2)c1 | / | + | / | 33
CN1C[C@H](C(=O)N[C@]2(C)O[C@@]3(O)[C@@H]4CCCN4C(=O)[C@H](Cc4ccccc4)N3C2=O)C[C@@H]2c3cccc4[nH]cc(c34)C[C@H]21 | ? | / | 1.12µM | /
C=CCn1c(=O)c2ccccc2n2c(SCc3nc4ccccc4s3)nnc12 | . | 131 | . | 45
Cc1cc(NC(=O)c2ccc(C)o2)no1 | . | . | . | .
O=C(Nc1ccc(Cl)cn1)c1cccc2c(Br)cccc12 | / | . | / | .
SMILES | LASV entry inh | Shiga inhibitor | Marburg entry inh | Cycloheximide cs
CC(=O)N(C)c1ccc(C(O)(C(F)(F)F)C(F)(F)F)cc1 | . | . | . | .
C#CCN1C(C)=C(C(=O)OC)C(c2cccc([N+](=O)[O-])c2)C(C(=O)OCC)=C1C (centres undefined) | ? | / | 14.1µM | /
CCC1C/C(=C\c2cccnc2)C(=O)/C(=C/c2cccnc2)C1 (centres undefined) | 4.47µM | . | 5.8µM | 38.4
O=c1oc2ccccc2cc1-c1nc2ccccc2o1 | . | 71 | . | 38
Cc1ccc(NC(=O)COC(=O)C2=COCCO2)cc1 | ? | . | . | 20.5
CC(C)(C)NC(=O)CN(C(=O)CCC(=O)Nc1nccs1)c1ccc2c(c1)OCCO2 | . | . | . | .
O=C(CSc1nc2ccccc2nc1N1CCOCC1)Nc1ccccc1F | / | 24 | / | 20
Cn1cc(Br)c(C(=O)Nc2ncc(Br)s2)n1 | / | . | / | 35.9
CC1CCN(S(=O)(=O)c2ccc3c(c2)N(CC(=O)NCCc2ccc(Cl)cc2)C(=O)CO3)CC1 | . | / | ? | /
Cc1ccsc1/C=N/NC(=O)c1cccnc1 | . | . | ? | 9.9
C/C=C(\C)c1nnc(NC(=O)OCC)s1 | . | 42.4 | . | 14.6
COCCNC(=S)N/N=C(\C)c1ccc(OC)cc1 | ? | . | . | .
Cc1ccccc1COc1ccc(-c2nn[nH]n2)cc1 | ? | 32 | ? | 27
O=[N+]([O-])c1ccc(Sc2nc3ccccc3o2)c([N+](=O)[O-])c1 | . | 55 | 16µM | .
C=C(C)CSc1nc(N)c2c(C)c(C)sc2n1 | . | . | . | 19
CC1(C)CC(=O)C2=C(C1)C(c1cn(-c3ccccc3)nc1-c1ccccc1)C(C#N)=C(N)O2 (centres undefined) | . | . | ? | 23.1
Cc1cccc(NC(=O)/C(C#N)=C/c2cn(CC(=O)NCc3ccco3)c3ccccc23)c1C | . | . | . | .
Cc1ccccc1C(=O)N/N=C/c1ccccn1 | ? | 67.7 | ? | 52.5
CCN(CC(=O)N1CCOCC1)S(=O)(=O)c1cc(Cl)ccc1Cl | . | . | . | .
